Measurements: PMC11006913
Positions count from the first letter of the chain named.

Experiments:
Assay in all cases: PBM; 200 nM protein, PBS
Details in all cases: dsDNA, one strand shown
NKX2-6 [1] = target: T1, NKX2-6 (Homo sapiens, UniProt A6NCS4 118-204)
T1 sequence: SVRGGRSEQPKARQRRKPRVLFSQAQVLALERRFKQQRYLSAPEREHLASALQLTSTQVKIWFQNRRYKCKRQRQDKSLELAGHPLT

NKX2-6 [2] = target: T2, NKX2-6 (Homo sapiens, UniProt A6NCS4 118-204, F151L)
T2 sequence: T1 sequence with F34L

PAX4 [3] = target: T3, PAX4 (Homo sapiens, UniProt O43316 9-242, R200Q)
T3 sequence: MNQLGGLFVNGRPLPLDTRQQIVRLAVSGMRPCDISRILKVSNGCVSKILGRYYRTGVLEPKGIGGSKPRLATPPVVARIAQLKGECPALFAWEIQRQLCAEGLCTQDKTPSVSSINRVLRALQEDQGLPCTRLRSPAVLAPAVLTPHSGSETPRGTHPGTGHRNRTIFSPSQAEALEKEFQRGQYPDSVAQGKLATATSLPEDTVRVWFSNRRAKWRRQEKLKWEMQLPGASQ

PAX4 [4] = target: T4, PAX4 (Homo sapiens, UniProt O43316 9-242, F177Y)
T4 sequence: T3 sequence with F169Y, Q192R

PAX4 [5] = target: T5, PAX4 (Homo sapiens, UniProt O43316 9-242, R227W)
T5 sequence: T3 sequence with Q192R, R219W

GCGTCGCA
binding signal (NKX2-6 [1]): 9.48 upbm affinity estimate (log intensity, higher = more binding, comparable within an allelic series) | binding signal (NKX2-6 [2]): 9.49 upbm affinity estimate (log intensity, higher = more binding, comparable within an allelic series)

CGCGGTCA
binding signal (NKX2-6 [1]): 9.54 upbm affinity estimate (log intensity, higher = more binding, comparable within an allelic series) | binding signal (NKX2-6 [2]): 9.33 upbm affinity estimate (log intensity, higher = more binding, comparable within an allelic series)

CACACGGA
binding signal (NKX2-6 [1]): 9.29 upbm affinity estimate (log intensity, higher = more binding, comparable within an allelic series) | binding signal (NKX2-6 [2]): 9.43 upbm affinity estimate (log intensity, higher = more binding, comparable within an allelic series)

AAAGAGGG
binding signal (NKX2-6 [1]): 11.6 upbm affinity estimate (log intensity, higher = more binding, comparable within an allelic series) | binding signal (NKX2-6 [2]): 9.79 upbm affinity estimate (log intensity, higher = more binding, comparable within an allelic series)

ATCCCAGG
binding signal (NKX2-6 [1]): 9.47 upbm affinity estimate (log intensity, higher = more binding, comparable within an allelic series) | binding signal (NKX2-6 [2]): 9.43 upbm affinity estimate (log intensity, higher = more binding, comparable within an allelic series)

CCGTTGGC
binding signal (NKX2-6 [1]): 9.2 upbm affinity estimate (log intensity, higher = more binding, comparable within an allelic series) | binding signal (NKX2-6 [2]): 9.41 upbm affinity estimate (log intensity, higher = more binding, comparable within an allelic series)

GACCACTC
binding signal (NKX2-6 [1]): 12.3 upbm affinity estimate (log intensity, higher = more binding, comparable within an allelic series) | binding signal (NKX2-6 [2]): 9.92 upbm affinity estimate (log intensity, higher = more binding, comparable within an allelic series)

GGCACAGA
binding signal (NKX2-6 [1]): 9.3 upbm affinity estimate (log intensity, higher = more binding, comparable within an allelic series) | binding signal (NKX2-6 [2]): 9.37 upbm affinity estimate (log intensity, higher = more binding, comparable within an allelic series)

CGTCCGTA
binding signal (NKX2-6 [1]): 9.42 upbm affinity estimate (log intensity, higher = more binding, comparable within an allelic series) | binding signal (NKX2-6 [2]): 9.44 upbm affinity estimate (log intensity, higher = more binding, comparable within an allelic series)

CAGACTAG
binding signal (NKX2-6 [1]): 9.38 upbm affinity estimate (log intensity, higher = more binding, comparable within an allelic series) | binding signal (NKX2-6 [2]): 9.36 upbm affinity estimate (log intensity, higher = more binding, comparable within an allelic series)

ACTTGACT
binding signal (NKX2-6 [1]): 12.4 upbm affinity estimate (log intensity, higher = more binding, comparable within an allelic series) | binding signal (NKX2-6 [2]): 10.4 upbm affinity estimate (log intensity, higher = more binding, comparable within an allelic series)

CCAGAATC
binding signal (NKX2-6 [1]): 9.71 upbm affinity estimate (log intensity, higher = more binding, comparable within an allelic series) | binding signal (NKX2-6 [2]): 9.51 upbm affinity estimate (log intensity, higher = more binding, comparable within an allelic series)

CCGGGTCC
binding signal (NKX2-6 [1]): 9.7 upbm affinity estimate (log intensity, higher = more binding, comparable within an allelic series) | binding signal (NKX2-6 [2]): 9.17 upbm affinity estimate (log intensity, higher = more binding, comparable within an allelic series)

ACGGCCAG
binding signal (NKX2-6 [1]): 9.26 upbm affinity estimate (log intensity, higher = more binding, comparable within an allelic series) | binding signal (NKX2-6 [2]): 9.26 upbm affinity estimate (log intensity, higher = more binding, comparable within an allelic series)

CGGTGGCC
binding signal (NKX2-6 [1]): 9.03 upbm affinity estimate (log intensity, higher = more binding, comparable within an allelic series) | binding signal (NKX2-6 [2]): 9.22 upbm affinity estimate (log intensity, higher = more binding, comparable within an allelic series)

CACGGGTC
binding signal (NKX2-6 [1]): 9.25 upbm affinity estimate (log intensity, higher = more binding, comparable within an allelic series) | binding signal (NKX2-6 [2]): 9.31 upbm affinity estimate (log intensity, higher = more binding, comparable within an allelic series)

GGCCCGTA
binding signal (NKX2-6 [1]): 9.15 upbm affinity estimate (log intensity, higher = more binding, comparable within an allelic series) | binding signal (NKX2-6 [2]): 9.45 upbm affinity estimate (log intensity, higher = more binding, comparable within an allelic series)

ACGGCACG
binding signal (NKX2-6 [1]): 9.26 upbm affinity estimate (log intensity, higher = more binding, comparable within an allelic series) | binding signal (NKX2-6 [2]): 9.49 upbm affinity estimate (log intensity, higher = more binding, comparable within an allelic series)

GAAATTAA
binding signal (PAX4 [3]): 11.9 upbm affinity estimate (log intensity, higher = more binding, comparable within an allelic series) | binding signal (PAX4 [4]): 10.9 upbm affinity estimate (log intensity, higher = more binding, comparable within an allelic series) | binding signal (PAX4 [5]): 10.9 upbm affinity estimate (log intensity, higher = more binding, comparable within an allelic series)

ATCCGCAG
binding signal (NKX2-6 [1]): 9.55 upbm affinity estimate (log intensity, higher = more binding, comparable within an allelic series) | binding signal (NKX2-6 [2]): 9.47 upbm affinity estimate (log intensity, higher = more binding, comparable within an allelic series)

GCGACAGC
binding signal (NKX2-6 [1]): 9.46 upbm affinity estimate (log intensity, higher = more binding, comparable within an allelic series) | binding signal (NKX2-6 [2]): 9.41 upbm affinity estimate (log intensity, higher = more binding, comparable within an allelic series)

CCCAAGGC
binding signal (NKX2-6 [1]): 9.12 upbm affinity estimate (log intensity, higher = more binding, comparable within an allelic series) | binding signal (NKX2-6 [2]): 9.27 upbm affinity estimate (log intensity, higher = more binding, comparable within an allelic series)

ACCGTTTG
binding signal (NKX2-6 [1]): 9.46 upbm affinity estimate (log intensity, higher = more binding, comparable within an allelic series) | binding signal (NKX2-6 [2]): 9.44 upbm affinity estimate (log intensity, higher = more binding, comparable within an allelic series)

AAATTAGA
binding signal (PAX4 [3]): 11.9 upbm affinity estimate (log intensity, higher = more binding, comparable within an allelic series) | binding signal (PAX4 [5]): 10.9 upbm affinity estimate (log intensity, higher = more binding, comparable within an allelic series)

GAAGAGCA
binding signal (NKX2-6 [1]): 11.4 upbm affinity estimate (log intensity, higher = more binding, comparable within an allelic series) | binding signal (NKX2-6 [2]): 9.71 upbm affinity estimate (log intensity, higher = more binding, comparable within an allelic series)

GGTGCGAC
binding signal (NKX2-6 [1]): 9.44 upbm affinity estimate (log intensity, higher = more binding, comparable within an allelic series) | binding signal (NKX2-6 [2]): 9.43 upbm affinity estimate (log intensity, higher = more binding, comparable within an allelic series)

ACCGGGGG
binding signal (NKX2-6 [1]): 9.31 upbm affinity estimate (log intensity, higher = more binding, comparable within an allelic series) | binding signal (NKX2-6 [2]): 9.04 upbm affinity estimate (log intensity, higher = more binding, comparable within an allelic series)

ACTACTTA
binding signal (NKX2-6 [1]): 13.5 upbm affinity estimate (log intensity, higher = more binding, comparable within an allelic series) | binding signal (NKX2-6 [2]): 10.5 upbm affinity estimate (log intensity, higher = more binding, comparable within an allelic series)

CGGGACGC
binding signal (NKX2-6 [1]): 9.53 upbm affinity estimate (log intensity, higher = more binding, comparable within an allelic series) | binding signal (NKX2-6 [2]): 9.25 upbm affinity estimate (log intensity, higher = more binding, comparable within an allelic series)
